Only some compounds are listed: those with a hit (about 12% of all), similar ones and a draw of the others.
JMJD2A Tudor = inhibitors of human JMJD2A Tudor domain; AID 504339; Potency, µM (top dose mostly 114 µM), hits mostly inhibitors; O75164; 390,000 compounds, 4.4% hits; AlphaScreen JMJD2A-Tudor / H3K4me3 peptide binding; further: nearly all actives have a fitted effect of over 50% in size
HP1b chromo inh = inhibitors of HP1-beta chromodomain binding to methylated histone tails; P83916; AlphaScreen HP1-beta / biotin-H3K9me3 peptide binding; Potency, µM (series often up to 114 µM), usual class: inhibitors; 390,000 compounds, 0.56% hits; AID 540317; further: nearly all actives have a fitted effect of over 70% in size
Target sequence (P83916 whole entry, looked up): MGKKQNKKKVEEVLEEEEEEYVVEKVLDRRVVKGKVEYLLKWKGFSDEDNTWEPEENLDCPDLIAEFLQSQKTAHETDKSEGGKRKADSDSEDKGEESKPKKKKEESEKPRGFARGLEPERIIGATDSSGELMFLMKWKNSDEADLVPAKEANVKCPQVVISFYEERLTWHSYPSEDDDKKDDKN
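Compound inhibition of the preformed complex between 50 nM HP1-beta and 50 nM biotinylated H3K9me3 peptide was read by AlphaScreen. Buffer was PBS pH 7.4 with 0.01% Tween-20. Incubations ran 30 min at room temperature, with 10 ug/mL donor/acceptor beads.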
Sfp PPTase inh = inhibitors of Bacillus subtilis Sfp phosphopantetheinyl transferase; AID 1490; 310,000 compounds, 3.5% hits; Biochemical Sfp PPTase activity, qHTS; Q9F4F7; Potency, µM, actives largely listed as inhibitors;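 further: the enzyme is Sfp with the accession as filed and its product quenches rhodamine fluorescence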
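Fluorescence-quenching assay with 15 nM Sfp, 5 uM rhodamine-CoA and 12.5 uM BHQ-2-labelled ybbR peptide in pH 7.6 Hepes/MgCl2 buffer. Enzyme was pre-incubated with compound for 15 min at room temperature. Rate was taken from the 30-min fluorescence change (525/598 nm).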
G9a inh = blocks human histone lysine methyltransferase G9a; Q96KQ7; G9a H3K9 monomethylation, AlphaScreen, 2 h; Potency, µM (top dose mostly 102 µM), usual class: inhibitors; 350,000 compounds, 8.8% hits; AID 504332; further: nearly all actives have a fitted effect of over 75% in size
Target sequence (Q96KQ7 913-1193 limits assumed): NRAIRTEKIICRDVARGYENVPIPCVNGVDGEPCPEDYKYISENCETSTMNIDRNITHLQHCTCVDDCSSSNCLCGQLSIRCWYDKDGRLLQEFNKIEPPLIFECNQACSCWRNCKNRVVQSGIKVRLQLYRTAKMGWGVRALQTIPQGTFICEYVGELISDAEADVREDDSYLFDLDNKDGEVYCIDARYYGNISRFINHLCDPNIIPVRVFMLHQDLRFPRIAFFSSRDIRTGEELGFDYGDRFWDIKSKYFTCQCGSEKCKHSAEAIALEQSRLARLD
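Quantitative HTS format: methyltransferase activity on a biotin-tagged H3K9 peptide is measured by AlphaScreen, using a rabbit anti-monomethyl-H3K9 antibody with streptavidin donor and anti-IgG acceptor beads. Final levels are 20 nM enzyme, 500 nM peptide, 20 uM SAM; 2 h RT.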
BAZ2B block = inhibitors of human BAZ2B bromodomain. AlphaScreen BAZ2B-H3K14Ac peptide displacement. Potency, µM (doses to about 114 µM), hits mostly inhibitors. Q9UIF8. 360,000 compounds, 4.4% hits. AID 504333; further: nearly all actives have a fitted effect of over 60% in size
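AlphaScreen displacement: compounds (up to 110uM) incubated 30 min at room temperature with a preformed 50 nM BAZ2B/50 nM biotinylated H3K14Ac peptide complex in PBS pH 7.4 with Tween-20. Donor and acceptor beads at 10 ug/mL final added, 20 min light-protected before reading.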
A number is an active result; - = inactive; ? = inconclusive; . = no result given; [ ] = remark or other dose. The call rests on the fitted dose curve; in most records, active means well fitted curve in the direction sought with a large enough effect; inconclusive means small, poorly fitted or top-dose-only effect, or another doubt; inactive means no such curve, though single readings can be large; an effect the other way counts as inactive or inconclusive.

SMILES	JMJD2A Tudor	HP1b chromo inh	Sfp PPTase inh	G9a inh	BAZ2B block
Cc1ccccc1NS(=O)(=O)c1cc2c(cc1C)N(C)CCO2	-	-	-	-	?
N#Cc1ccc2c(c1)NC(=O)C1CCCN21 (centres undefined)	-	-	-	14µM	-
Cn1cncc1C#Cc1c(C=O)[nH]c2ccccc12	-	-	.	-[0.501 µM]	-
CCCc1nn2c(=O)cc(COc3cccc(NC(=O)c4ccco4)c3)nc2s1	-	-	-	-	-
Cc1[nH]c(-c2ccccn2)nc(=S)c1Cl	-	-	39.8µM	-	-
CCOC(=O)c1ccc(Nc2c(-c3cccc(O)c3)nc3nc[nH]n23)cc1	-	-	.	?	-
Cc1sc(NC(=S)NC(=O)CCc2ccccc2)c(C(N)=O)c1C	-	-	-	?	-
COc1cnc(-c2ccccn2)nc1Sc1ccc(F)cc1	?	-	-	-	28.2µM
CC(C)(C)c1ccc(OCCn2cc(C(=O)c3ccco3)c3ccccc32)cc1	-	-	.	-	-
O=[N+]([O-])c1cccc(/C([O-])=C(/C(=S)Nc2cccc3ccccc23)[n+]2ccccc2)c1	?	?	35µM	5.6µM	-
COc1ccccc1CNC(=O)COC(=O)c1ccc2c(=O)n3c(nc2c1)CCCCC3	-	-	.	-[12.7 µM]	-
Cc1cccnc1NC(=S)Nc1ccc(F)cc1F	-	-	18µM	50µM	?
Cc1ccc(/C([O-])=C(/C(=S)NCc2ccccc2)[n+]2ccccc2)cc1[N+](=O)[O-]	-	-	-	20µM	?
O=S(=O)(Nc1cccc2nsnc12)c1ccccc1	-	-	-	-	-
C=CCOC(=O)C1=C(C)Nc2[nH]c(=O)[nH]c(=O)c2C1c1cccc(OC)c1 (centres undefined)	.	.	-	-	-
Cc1cc(-c2ccc(C)c(S(=O)(=O)NCCCN3CCN(c4ccccc4)CC3)c2)on1	?	-	-	71µM	?
Cc1cccc(C)c1N1CCN(C(=O)N2CCOCC2)CC1	?	-	-	35.5µM	-
CN(Cc1ccc(F)cc1)C(=O)c1sccc1-c1ccccc1	-	-	-	40µM	?
CC(=O)Nc1c(C)nn(-c2ccccc2)c1N1CCC(C(=O)Nc2ccccc2C(F)(F)F)CC1	-	-	.	-	-
COC(=O)c1ccc(Cl)cc1NC(=O)NCc1c(-n2cccc2)sc2c1CCCC2	-	-	.	-	-
Cc1ccc(SCCOCCN2CC(C)OC(C)C2)cc1 (centres undefined)	-	-	-	?	-
C[C@H](CO)N1C[C@H](C)[C@@H](CN(C)C(=O)Nc2ccc(C(F)(F)F)cc2)Oc2ccc(NC(=O)c3ccncc3)cc2C1=O	-	-	.	.	.
O=C(NCCCN1CCOCC1)c1ccc2c(=O)n(-c3ccc(F)c(Cl)c3)c(=S)[nH]c2c1	-	-	-	40µM	-
COc1ccc(N=Cc2c(O)n(-c3cccc(C)n3)c(=O)c3ccccc23)cc1	-	-	-	?	-
Cc1sc(N)nc1-c1cccs1	-	-	-	?	-
SMILES	JMJD2A Tudor	HP1b chromo inh	Sfp PPTase inh	G9a inh	BAZ2B block
CN(C)CCCN(C(=O)COc1ccccc1)c1nc2cc3c(cc2s1)OCO3	-	-	-	50.1µM	-
O=[N+]([O-])c1ccc(O)c(C2=NNC(c3ccccc3F)C2)c1 (centres undefined)	?	-	-	39.8µM	-
Cc1ccc(NC(=O)CN2C(=O)C(c3ccc(C(C)(C)C)cc3)=NC2(C)C)cc1	-	-	.	-	-
Oc1cccnc1CCc1ccccc1	-	-	-	.	-
CCCC(c1nnnn1C(C)(C)C)N1CCN(Cc2ccccc2OC)CC1 (centres undefined)	-	-	56.2µM	-[12.7 µM]	?
CCOC(=O)c1ccccc1NC(=S)N1CCN(C(=O)c2ccco2)CC1	-	-	-	-	-
CCn1cc(C(=O)O)c(=O)c2cc(F)c(N3CCN(C(=S)NC(=O)c4ccc(OC)cc4)CC3)cc21	-	-	-	-	?
CCc1nccn1CCC(=O)N1CCCC(N2CCN(c3cccc(Cl)c3)CC2)C1 (centres undefined)	-	-	-	-	-
Cn1nc(SCC(=O)O)sc1=S	-	-	-	-	-
O=C1/C(=C/c2cccc(Br)c2)SC(=S)N1CCC(=O)N(CCO)c1ccccc1	32µM	-	-	.	?
CCc1nc(Nc2ccccc2)c2nnn(Cc3ccccc3)c2n1	-	-	35µM	-	-
Cc1onc(-c2c(Cl)cccc2Cl)c1C(=O)NC(=S)Nc1sc2c(c1C(N)=O)CCC(C)C2 (centres undefined)	?	-	-	45µM	-
CCCCCCCCn1c2c(c(=N)c3ccccc31)CCC2	-	-	-	-	-
Cc1ccc(Nc2nnc(SCC3CCCCO3)s2)cc1 (centres undefined)	-	-	-	40µM	-
CC(=O)/C(=N/Nc1ccccc1[N+](=O)[O-])N1CCCc2ccccc21	11µM	7.9µM	-	5µM	5.6µM
CC(C)OC(=O)c1nn2c(C(F)(F)F)cc(-c3ccco3)nc2c1Cl	-	-	-	?	-
CCOc1ccccc1CN1CCNC(=O)C1CC(=O)N(C)Cc1nonc1C (centres undefined)	-	-	-	-	-
O=C(c1ccco1)N(c1ccccn1)c1ccccn1	-	-	-	-[2.33 µM]	-
C[C@@H]1NC(=O)c2cc([N+](=O)[O-])cc(I)c2OCC[C@@H](C(N)=O)NC(=O)[C@H](CCC(=O)O)NC1=O	.	.	-	28µM	?
CCOC(=O)c1cnc(Nc2nc3ccccc3o2)nc1CN1CCN(C)CC1	?	-	-	-[0.501 µM]	79µM
C=C(Cl)COc1ccc2c(CC)cc(=O)oc2c1	-	-	-	-	-
CCc1ccc(NC(=O)NCCN2CCN(c3ccc(OC)cc3)CC2)cc1	-	-	-	10µM	?
Cc1cccc(NC(=O)C2CCCN2S(=O)(=O)c2ccc3nc(-c4ccccc4)[nH]c3c2)c1 (centres undefined)	-	-	.	-	?
COC(=O)[C@]1(C)N[C@H](CN(C)S(=O)(=O)c2ccc(OC(F)(F)F)cc2)[C@@H]2C(=O)N(Cc3ccccc3)C(=O)[C@@H]21	-	-	.	.	.
CCOc1cc(C(=S)N2CCOCC2)ccc1OC(=O)c1cccc(C)c1	?	-	-	?	-
O=C(Cn1nc(C(=O)O)c2ccccc2c1=O)NCC1CCCO1 (centres undefined)	-	-	-	71µM	-
CCOc1ccc(NC(=O)c2c(NCc3sccc3C)sc3c2CCCCC3)cc1	?	-	.	8.91µM	-
O=C(c1cccn1-c1nnc(N2CCCC2)s1)N1CCN(c2ccc(Cl)cc2)CC1	-	-	.	-	?

Compound activity deposited in PubChem by National Center for Advancing Translational Sciences (NCATS).
